In the library only some 4.3% were active in any assay of this set; here they are far more common.
AF4-AF9 inh – inhibitors of AF4 peptide binding to AF9, primary screen, biochemical, AlphaScreen, biotin-AF4 peptide, FLAG-AF9, single point; Protein AF-9 (Homo sapiens), P42568; inhibition, % at 10 µM; 350,000 tested, 0.47% active; AID 651704, 2012;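 active = every replicate reaching a set inhibition limit, whatever the replicate mean, cut at about 25% in these data; inconclusive = mean inhibition reaches that limit but some replicates miss it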
SMARCA2 act – SMARCA2 (BRM) function activators, primary screen, cell-based, luminescence, high throughput; MG213 cells, MMTV-luciferase reporter, dexamethasone, overnight; activation, % at 9.1 µM; 370,000 tested, 1% active; in the data active = activation above about 7.8%
MITF act – activators of MITF-driven TRPM1 promoter reporter, primary screen, cell-based, SK-MEL-5, luciferase, single point; activation, % at 12.5 µM; AID 588334, 2011; SK-MEL-5 TRPM1-promoter luciferase, 24 h; % of positive control, neutral wells = 0; 300,000 tested, 0.75% active;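 active = mean activation of at least 80% with every replicate also reaching 80%; inconclusive = mean reaches 80% but some replicate falls short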
FGF22 binding – binders of human FGF22 protein, primary screen, FGF22 synaptogenesis inhibitor project, biophysical, thermal shift, single point. activity (Tm shift, normalised), % at 9.99 µM. 340,000 tested, 1.5% active. AID 651658, 2012. recombinant FGF22 thermal shift, SYPRO orange fluorescence; percent of sucrose octasulfate shift, DMSO zero;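 active = mean Tm shift, scaled 0 neutral to 100 positive control, at about 1.3% or above, every replicate too, limit read from the data; inconclusive = no clear call, values can overlap the other calls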
Target sequence (Q9HCT0 whole entry, looked up): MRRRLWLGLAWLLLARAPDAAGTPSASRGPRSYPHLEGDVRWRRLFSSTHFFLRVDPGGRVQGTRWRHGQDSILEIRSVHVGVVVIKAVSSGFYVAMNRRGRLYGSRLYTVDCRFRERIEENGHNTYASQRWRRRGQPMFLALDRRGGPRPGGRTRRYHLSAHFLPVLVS
Wnt act – Wnt/beta-catenin pathway activators, primary screen, cell-based, plate reader, single point. Wnt/beta-catenin reporter cell assay, activator. activation, % at 9.35 µM. 300,000 tested, 1.2% active. AID 743398, 2014; in the data active = activation above about 30%, passing the limit was not always enough; inconclusive = no clear call, values can overlap the other calls
esBAF inh – Bmi1 luciferase reporter increase in mESCs, primary screen, esBAF inhibitor project, mouse ES cells, Bmi1 luciferase knock-in, single point; 350,000 tested, 2% active; reporter increase, % at 12.5 µM; 24 h; 100% = twice the neutral-well signal; AID 602393, 2012; in the data active = activation above about 40%; inconclusive = no clear call, values can overlap the other calls;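 note: a rise in the Bmi1 reporter signal indicates esBAF inhibition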
Hits are given with their value; 0 = inactive; ? = inconclusive; - = no result given.

SMILES	AF4-AF9 inh	SMARCA2 act	MITF act	FGF22 binding	Wnt act	esBAF inh
CC(C)NC(=O)N(C)C[C@@H]1OCCCC[C@H](C)Oc2ccc(NC(=O)Nc3ccc4c(c3)OCO4)cc2C(=O)N([C@H](C)CO)C[C@@H]1C	0	-	-	0	-	48
CN(Cc1ncc[nH]1)C(=O)CC1C(=O)NCCN1Cc1c(F)cccc1Cl (stereo not drawn)	0	0	0	0	0	0
CC(C)(C)n1cnc2cc(NCc3ccccc3O)ccc21	0	0	0	0	0	0
Cc1cc(=O)oc2cc(NC(=O)c3cc(F)ccc3F)ccc12	0	0	0	0	44	53
O=C(C[C@@H]1CC[C@H]2NC[C@H](O)COC[C@@H]2O1)Nc1ccc(-c2ccccc2)cc1	0	-	-	0	-	0
O=C(Nc1ccccc1)C(=O)Nc1ccccn1	-	8.0	0	-	0	0
COc1cccc2cc(-c3ccnc(N)n3)oc12	0	0	0	0	0	45
CC(=O)Nc1ccc(CNc2nc(NC(C)C)nc3cc(-c4ccccc4)sc23)cc1	0	0	-	0	0	0
C1=C(c2cc3ccccc3cn2)CCCC1	0	0	96.6	0	49.6	79.0
O=C(CSCc1ccccc1)Nc1cccc(F)c1	-	0	95	-	63	-
N#C/C(=C\c1ccc(OCc2ccc(F)cc2)cc1)C(=O)Nc1cccc(C(=O)O)c1	0	0	0	0	51	0
CO[C@@H]1CN(C)C(=O)c2cc(NC(=O)C3CC3)ccc2OC[C@H](C)N(CCC(F)(F)F)C[C@@H]1C	0	-	-	0	-	0
Cc1cc(C)c(-c2csc(Cc3nc(-c4cc5ccccc5oc4=O)cs3)n2)cc1C	-	0	0	-	-	-
COC(=O)c1c(NC(=O)CN2CCOCC2)sc2c1CCC(C)C2 (stereo not drawn)	-	0	?	-	-	62
O=[N+]([O-])c1ccc(/C=C/c2ccc3cccc(O)c3n2)cc1	0	0	0	0	0	0
Cc1cccc(-c2cnn(-c3cccc([N+](=O)[O-])c3)c2N)c1	0	0	0	0	0	-
CC[C@H](CCCc1ccccc1OC)CCS(=O)(=O)N(C)C	-	0	-	-	-	-
CCC(=O)Nc1ccc2c(c1)OC[C@H](C)N(Cc1ccccc1C(=O)O)C[C@@H](C)[C@@H](OC)CN(C)C2=O	0	-	-	0	-	0
C[C@@H]1CN([C@@H](C)CO)C(=O)c2cc(NC(=O)CCCN(C)C)ccc2O[C@@H](C)CCCCO[C@@H]1CN(C)S(=O)(=O)c1ccccc1	0	-	-	0	-	0
C[C@@H]1CN([C@H](C)CO)C(=O)c2cc(NS(=O)(=O)c3ccc(Cl)cc3)ccc2O[C@@H](C)CCCCO[C@@H]1CN(C)C(=O)Cc1ccccc1	0	-	-	0	-	0
O=C(C[C@H]1CC[C@H]2[C@@H](COC[C@H](O)CN2Cc2cccc(C(F)(F)F)c2)O1)NCCc1ccncc1	-	-	-	0	-	0
CNC[C@@H]1Oc2c(NC(=O)Nc3ccccc3)cccc2C(=O)N([C@H](C)CO)C[C@@H]1C	0	-	-	0	-	0
O=C(Nc1ccccc1)Nc1cccc(-c2cn3cccnc3n2)c1	0	0	0	0	0	0
Cc1sc2nc(CN(Cc3ccccc3)C(=O)NC3CCCCC3)[nH]c(=O)c2c1C	-	0	0	-	0	0
CC(=O)N1CCCN(C(=O)Cn2cnc3ccccc3c2=O)CC1	-	0	-	-	-	-
SMILES	AF4-AF9 inh	SMARCA2 act	MITF act	FGF22 binding	Wnt act	esBAF inh
O=C(Nc1ccc2c(c1)OCCO2)c1cccc(S(=O)(=O)N2CCOCC2)c1	-	0	0	-	45	?
O=C(NC1=NCCS1)c1ccc(Cl)c(S(=O)(=O)N2CCCC2)c1	0	0	0	43	0	-
COc1ccc(CNC(=O)C[C@@H]2CC[C@@H](NC(=O)c3ccc4c(c3)OCO4)[C@@H](CO)O2)cc1	0	-	-	0	-	0
CCCC(=O)N1CCC2(CC1)CN(C(=O)CC1CC1)[C@H](CO)c1c2c2ccc(OC)cc2n1C	0	-	-	0	-	-
C[C@@H]1CN([C@@H](C)CO)S(=O)(=O)c2ccc(-c3ccc(C#N)cc3)cc2O[C@H]1CN(C)C	0	-	-	0	-	0
COc1ccc2[nH]c(=O)c(CN(CC3CCCO3)C(=S)Nc3ccccc3)cc2c1 (stereo not drawn)	0	0	0	43.6	0	-
O=C(/C(=C/c1ccc(Cl)cc1)c1nc2ccccc2[nH]1)c1cccs1	-	-	0	-	-	76
C/C=C/c1cnc2c(c1)C(=O)N([C@@H](C)CO)C[C@H](C)[C@H](CN(C)Cc1ccc(F)cc1)O2	0	-	-	0	-	0
O=C(Nc1ccccn1)c1ccc(C(=O)Nc2ccccn2)cc1	-	-	-	-	-	0
Cc1cccc(OCC(=O)Nc2sc3c(c2C#N)CCC3)c1	0	0	0	0	0	84
Cn1c(N)c(C(=O)Nc2ccccc2F)sc1=S	-	0	-	0	0	-
C[C@@H]1CN([C@H](C)CO)C(=O)c2cccc(NC(=O)C3CCCCC3)c2O[C@H]1CN(C)C(=O)Nc1cccc2ccccc12	0	-	-	0	-	0
Cc1ccc(O)c(NC(=O)C2CCCCC2)c1	0	0	0	0	0	-
CC(C)(CO)NS(=O)(=O)c1ccc2c(c1)C(=NO)c1cc(S(=O)(=O)NC(C)(C)CO)ccc1-2	0	0	0	42.9	0	-
CCOC(=O)C(=Cc1ccc(-n2ccnc2)cc1)C(=O)OCC	0	0	0	0	56	0
CNC(=O)C[C@@H]1CC[C@H]2[C@@H](COc3ccc(NC(=O)c4cnccn4)cc3C(=O)N2C)O1	-	-	-	0	-	0
c1ccc(OCCNc2ccn3nc(-c4cccs4)cc3n2)cc1	0	0	-	0	0	64
C=C[C@@H](COC(C)=O)N(C(=O)OC(C)(C)C)S(=O)(=O)c1ccc(Br)cc1	0	-	-	0	-	-
CCOc1c(Br)cc(CNc2ccc(N3CCN(C(C)=O)CC3)cc2)cc1OC	26.8	0	0	0	0	-
CC12CCC3c4ccccc4CCC3(CO1)C2 (stereo not drawn)	0	0	-	43.0	0	0
COc1ccc(N2CCN(C(=O)C3Cc4ccccc4CN3C(=O)c3ccccc3)CC2)cc1 (stereo not drawn)	0	0	0	0	0	72.4
CC(C)CC(=O)N1CCN(S(=O)(=O)c2ccc(Cl)cc2)CC1	0	0	0	43.1	0	-
C#CCOCCOCCOCCNc1nc(N2CCN(C(=O)[C@H](CO)n3cc([C@@H](N)C(C)C)nn3)CC2)nc(N2CCN(C(=O)[C@H](CCCCN)n3cc([C@@H](N)[C@H](C)CC)nn3)CC2)n1	42	0	0	43	0	0

Source: PubChem (several laboratories)
